From article PMC10726135, “HNF4α isoforms regulate the circadian balance between carbohydrate and lipid metabolism in the liver”
The full ranking holds about 18,000 sequences; the median of “log2 normalized intensity” is about 0.39, and the highest 2% start at about 6.6. This is one part of a sample in which the highest values are shown more often than they occur.

The sequences below were run against T1, HNF4alpha2 (COS-7 nuclear extract) (Homo sapiens, UniProt P41235 1-474) (assay: protein-binding microarray; COS-7 nuclear extract on double-stranded Agilent 4x180k PBM; binding buffer, salt, pH and temperature not given in the material; high values mean tight binding). Conditions: chain copies: 2; label: 3' end of strand 1 on the slide; dsDNA, one strand shown.
T1 sequence: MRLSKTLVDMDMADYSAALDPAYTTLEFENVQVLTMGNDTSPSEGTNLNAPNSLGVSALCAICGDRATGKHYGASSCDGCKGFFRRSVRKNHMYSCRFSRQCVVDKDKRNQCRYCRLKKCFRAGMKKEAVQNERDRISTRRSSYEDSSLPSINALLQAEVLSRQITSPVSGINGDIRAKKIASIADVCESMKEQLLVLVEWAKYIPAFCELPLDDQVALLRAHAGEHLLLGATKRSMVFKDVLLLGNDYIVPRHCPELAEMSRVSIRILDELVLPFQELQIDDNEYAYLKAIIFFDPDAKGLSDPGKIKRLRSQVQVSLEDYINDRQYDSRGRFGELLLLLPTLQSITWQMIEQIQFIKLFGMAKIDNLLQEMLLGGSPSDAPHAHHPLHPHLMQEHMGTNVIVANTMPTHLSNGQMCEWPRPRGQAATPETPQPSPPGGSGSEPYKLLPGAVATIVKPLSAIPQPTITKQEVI
Procedure, shortened: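 Using CaPO4, COS-7 cells were transiently transfected with a human HNF4α isoform expression vector, and their nuclear extracts were applied to a custom Agilent SurePrint G3 4x180k double-stranded oligonucleotide array (~60 nt; ~44,000 test sequences in quadruplicate). Bound HNF4α was imaged at 2-µm resolution with an Agilent G2565CA scanner. Agilent software supplied the background-corrected, normalized gProcessedSignal that serves as the binding signal.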

Sequence | binding signal [log2 normalized intensity]
TCTGCAAACACCCCTCCCCCACACAGACAAGCCTAGGGAGATTAGAGTATCGGTCGA | 5.01
GAAGATCGCAGACTTTGGACTCTGCAAGGAGCCTAGGGAGATTAGAGTATCGGTCGA | 5.8
TTGCTTAAGCATAGCAAAAGTGACCTTTGCGCCTAGGGAGATTAGAGTATCGGTCGA | 8.56
CATTGATAATTCAGTTTCATTGCACTTTGCGCCTAGGGAGATTAGAGTATCGGTCGA | 4.01
TGGGCACTGTCCTAGGTGCTGAAGATGCAAGCCTAGGGAGATTAGAGTATCGGTCGA | -0.724
TTCTGATCTTTGACCTCTCCAGGGTCCTTGGCCTAGGGAGATTAGAGTATCGGTCGA | 4.73
CTGGTGTAGTGGGGAGGGCATGGACTTTGGGCCTAGGGAGATTAGAGTATCGGTCGA | 5.45
AGGCCAAACAAAAATATGGACTTTGGAATTGCCTAGGGAGATTAGAGTATCGGTCGA | 7.99
TACTTTGGACTGGGGACCTGGTCTGAGATAGCCTAGGGAGATTAGAGTATCGGTCGA | 1.75
TTATATCAGAGGAATGTCTGACCAACCTGTGCCTAGGGAGATTAGAGTATCGGTCGA | 0.0786
CCCTCGACCTTTGCCCTCCATAAGGGGGAGGCCTAGGGAGATTAGAGTATCGGTCGA | 6.24
TTACTATAGGTTCTACTCTCCCCAGTTCAAGCCTAGGGAGATTAGAGTATCGGTCGA | 3.24
TTTGGAATTTGACCTCATTTGCTCCCAGTGGCCTAGGGAGATTAGAGTATCGGTCGA | 3.85
ATCCTTATCTTGTAGAAAAGTGCATGGATTGCCTAGGGAGATTAGAGTATCGGTCGA | 0.836
TAACTTACAGTGCACTTTGACCGCTCATTTGCCTAGGGAGATTAGAGTATCGGTCGA | 5.83
CAGGGTCAATGTCCCCTTAGGAATAGTATCGCCTAGGGAGATTAGAGTATCGGTCGA | 2.14
AAGGATCAAGGACCTGCTCTGGGGCTACCTGCCTAGGGAGATTAGAGTATCGGTCGA | -0.978
ATTATCTGCTTTTATGACCTTTGACTGCAGGCCTAGGGAGATTAGAGTATCGGTCGA | 6.64
AACCTTTGCCCCAGCTGTCACCCAGCCAGAGCCTAGGGAGATTAGAGTATCGGTCGA | 3.68
AGCCTCTCACAGTAGCCCAGGTCCTTTGGTGCCTAGGGAGATTAGAGTATCGGTCGA | 0.178
GAGCGCTTTGAGGCCTATGGCGAAAAAGGAGCCTAGGGAGATTAGAGTATCGGTCGA | -0.829
ATCAAGGATTTTTTCTTGGACTTTGGTCATGCCTAGGGAGATTAGAGTATCGGTCGA | 8.1
AGAAATGTTATCTCAGTAGACTAACGTATGGCCTAGGGAGATTAGAGTATCGGTCGA | 0.476
TGATAGCCTTTTACCTTGGCAGCCACTGAGGCCTAGGGAGATTAGAGTATCGGTCGA | -0.876

Sequence | binding signal [log2 normalized intensity]
AAGGCTTTGAAGTCTGGTGGCAAGTACCCTGCCTAGGGAGATTAGAGTATCGGTCGA | -0.842
TTTTTTTTTTGAGATGGAATCTTGCCCTGTGCCTAGGGAGATTAGAGTATCGGTCGA | 3.18
TGGACTTTGGTCCTGGTCAGACTTGCCACGGCCTAGGGAGATTAGAGTATCGGTCGA | 4.5
CCAGGTTCCAAAGGTCACCCGTATTCCTTAGCCTAGGGAGATTAGAGTATCGGTCGA | 6.63
ACTGCTCCAGTGGACATTGGCCCTTTGACCGCCTAGGGAGATTAGAGTATCGGTCGA | 5.99
TTCCTCCCACTCTGACATCCCCCTTTCTCTGCCTAGGGAGATTAGAGTATCGGTCGA | 3.26
CTTCTTTGAAAGTTTGGTGGACTTTGGCCGGCCTAGGGAGATTAGAGTATCGGTCGA | 9.62
CTTTGACCCTGTTTTGTAAACTCCCTTTGAGCCTAGGGAGATTAGAGTATCGGTCGA | 1.78
GGGGAAATGACCTTTGTCCAGCTGTGCCGAGCCTAGGGAGATTAGAGTATCGGTCGA | 6.11
AAAGGGGAAAAGGTCAAATACCAAAATGTGGCCTAGGGAGATTAGAGTATCGGTCGA | 1.8
TCAGTTTCATTGCACTTTGCCCTCTCTTCAGCCTAGGGAGATTAGAGTATCGGTCGA | 6.57
ATTCCTAAGTTCCAAAGGCCATCCACATTCGCCTAGGGAGATTAGAGTATCGGTCGA | 1.84
GAAAAGGCCTGACCTTTGCCCTCTGGCCCTGCCTAGGGAGATTAGAGTATCGGTCGA | 9.1
CAGGGTGGGGTCTCGCTGCTTCGGCCTTTGGCCTAGGGAGATTAGAGTATCGGTCGA | 1.33
AGAGCAATCATGGGCCCACAGATGATCAAAGCCTAGGGAGATTAGAGTATCGGTCGA | -0.805
GAACCTGCCCTCTGTCCCATGGTGTACAAGGCCTAGGGAGATTAGAGTATCGGTCGA | 1.26
GACAAAGGTCATTCATGTGCAGGTTGGAATGCCTAGGGAGATTAGAGTATCGGTCGA | 2.77
TTCTGTTCAATGGTGCTTTTGATATTGTTGGCCTAGGGAGATTAGAGTATCGGTCGA | 2.06
CTGAGATAGTCATTCTTCTACAGTGTTTACGCCTAGGGAGATTAGAGTATCGGTCGA | 0.901
CATGTGGGTCCAAAGAACATTGCATTCCTTGCCTAGGGAGATTAGAGTATCGGTCGA | 1.55
CTCCCTTTGATGCGGTCAGAGTTCATTTGGGCCTAGGGAGATTAGAGTATCGGTCGA | 3.48
AAGTGTGGTCAAGGGTCAGTTTCTGAGAGTGCCTAGGGAGATTAGAGTATCGGTCGA | 3.65
AAGAAGAGCTCAGTCACAGCAGTGGACTTTGCCTAGGGAGATTAGAGTATCGGTCGA | 6.61
TTTTAAGGTCTGGCATTCTTTTTGACCTTTGCCTAGGGAGATTAGAGTATCGGTCGA | 7.55
